# Measured values reported in PubChem BioAssay (Tox21).
# “And” between values parts separate entries of the source, which are not always exact repeats. Equal values may be shown once. Records with an inconclusive call do not appear. Entries that show only a call come without a potency. Some compounds were tested as several samples or in several runs, with calls that do not always agree. The source made the active and inactive calls. Unless noted, the call rests on the fitted dose curve; in most records, active means well fitted curve in the direction sought with a large enough effect in the repeat runs; inconclusive means weak or mixed curves; inactive means no such curve, though single readings can be large; an effect the other way counts as inactive or inconclusive. Residues, ends and D or L forms follow the SMILES beside them.
# Experiments:
# [1] = A CellTox Green Cytotoxicity Assay to monitor cytotoxicity in HepG2 cells - 8 hour (AID 1224890); further: nearly all actives have a fitted effect of over 45% in size; further: potency means the concentration at half of the fitted maximal effect
# In short: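 Nonlytic assay: viable cells exclude the dye, so fluorescence scales with cell death. HepG2 at 600 cells/well, compounds added after 5 h, signal read across 40 h.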
# [2] = qHTS assay to identify small molecule antagonists of the estrogen receptor alpha (ER-alpha) signaling pathway using the BG1 cell line in the presence of 0.1 nM 17-beta-estradiol - cell viability counter screen (AID 1259241); further: nearly all actives have a fitted effect of over 40% in size
# In short: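 Estradiol-stimulated (0.1 nM) VM7Luc4E2 cells exposed to compounds 22 hr; viability measured by fluorescence of cleaved CellTiter-Fluor substrate after 30 min.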
# [3] = qHTS assay to identify small molecule antagonists of the androgen receptor (AR) signaling pathway using the MDA cell line in the presence of 0.5 nM R1881 - cell viability counter screen (AID 1259242); further: nearly all actives have a fitted effect of over 45% in size; further: potency means the concentration at half of the fitted maximal effect
# In short: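 R1881 at 0.5 nM final stimulated MDA-kb2 cells during 16 hr compound treatment at 37C. Cytotoxicity read: CellTiter-Fluor fluorescence after 30 min.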
# [4] = molecular target: Estrogen receptor (Homo sapiens) (UniProt P03372); test: qHTS assay to identify small molecule antagonists of the estrogen receptor alpha (ER-alpha) signaling pathway using the BG1 cell line in the presence of 0.1 nM 17-beta-estradiol (AID 1259244); further: nearly all actives have a fitted effect of over 50% in size
# In short: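 VM7Luc4E2; 4xERE-luciferase; 0.1 nM E2 final; 22 h co-incubation, 37C; ONE-Glo luminescence after 30 min at room temperature.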
# [5] = qHTS assay to identify small molecule phospholipidosis (PLD) inducers (AID 1259344; active means well fitted curve in the direction sought with a large enough effect; an effect the other way counts as inactive or inconclusive)
# In short: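 Fluorescent phospholipid staining (LipidTOX Red) measured by automated microscopy in fixed HepG2 cells after 24 h treatment; nuclei counterstained with Hoechst 33342; amiodarone as reference inducer.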
# [6] = qHTS assay to identify small molecule HDAC inhibitors (AID 1259364);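 further: wild-type HCT-116 cells with endogenous class I/II HDAC activity; top concentration of the series differs between compounds; nearly all actives have a fitted effect of over 45% in size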
# In short: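 Relative class I and II HDAC activity is taken from the luminogenic signal in HCT-116 cells, with compound exposure 2 hr and reagent development 30 min at room temperature.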
# [7] = qHTS assay to identify small molecule HDAC inhibitors - cell viability counter screen (AID 1259365); further: series mostly up to about 92 µM; nearly all actives have a fitted effect of over 50% in size
# In short: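 After overnight seeding at 1,500 cells per well, wild-type HCT-116 cultures took up compounds in DMSO for 2hr at 37 C. Viable cell content came from luminescence with CellTiter-Glo.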
# [8] = qHTS assay to identify small molecule antagonists of the sonic hedgehog signaling (Shh) pathway - cell viability counter screen (AID 1259367); further: nearly all actives have a fitted effect of over 55% in size; further: potency means the concentration at half of the fitted maximal effect
# In short: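 Using CellTiter-Fluor, viability of Gli1-Luc reporter 3T3 cells is read by fluorescence in the wells used for the Shh luciferase assay. Treatment lasts 23 hr with conditioned medium, then reagent 1 hr at 37C.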
# [9] = qHTS assay to identify small molecule agonists of the sonic hedgehog signaling (Shh) pathway (AID 1259368; calls by dose curve;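 further: NIH/3T3-derived 3T3Gli1-Luc cells carrying a stable Gli1-driven firefly luciferase reporter; series mostly up to about 92 µM; nearly all actives have a fitted effect of over 15% in size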)
# In short: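 Mouse fibroblast (NIH/3T3) reporter cells with stably integrated Gli1-Luc were treated 24 hr with compound; firefly luciferase luminescence served as the read-out.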
# [10] = qHTS assay to identify small molecule antagonists of the sonic hedgehog signaling (Shh) pathway (AID 1259369; calls by dose curve; further: nearly all actives have a fitted effect of over 45% in size; further: potency means the concentration at half of the fitted maximal effect)
# In short: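 Conditioned medium drives Shh signalling in 3T3Gli1-Luc cells; compounds in DMSO co-applied, 24hr at 37 C, then luciferase luminescence.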
# [11] = qHTS assay to identify small molecule agonists of the androgen receptor (AR) signaling pathway in the presence of an antagonist - cell viability counter screen (AID 1259379); further: nearly all actives have a fitted effect of over 25% in size; further: potency means the concentration at half of the fitted maximal effect
# In short: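 A CellTiter-Fluor read-out measured viability of MDA-kb2 reporter cells (MMTV promoter with AR and GR response elements). Treatment: nilutamide 3.0uM final with compounds at 15 concentrations, 16 hr, 37C, 0% CO2.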
# [12] = qHTS assay to identify small molecule agonists of the estrogen receptor beta (ER-beta) signaling pathway - cell viability counter screen (AID 1259380); further: nearly all actives have a fitted effect of over 30% in size; further: potency means the concentration at half of the fitted maximal effect
# In short: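 Cells used were ER-beta-UAS-bla HEK293T in medium with 2% charcoal-stripped FBS. They were treated for 16 hr at 37C. Viability came from CellTiter-Glo luminescence.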
# [13] = qHTS assay to identify small molecule antagonists of the estrogen receptor beta (ER-beta) signaling pathway - cell viability counter screen (AID 1259382); further: nearly all actives have a fitted effect of over 55% in size; further: potency means the concentration at half of the fitted maximal effect
# In short: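 Agonist-stimulated (1nM E2) ER-beta-UAS-bla HEK293T cells are incubated with library compounds for 16 hr at 37C. Cell viability is then assessed in the reporter-assay wells by adding CellTiter-Glo and reading luminescence after 30 min.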
# [14] = molecular target: Estrogen receptor (Homo sapiens) (UniProt P03372); test: qHTS assay to identify small molecule agonists of the estrogen receptor alpha (ER-alpha) signaling pathway in the presence of an antagonist (AID 1259383; calls by dose curve; further: top concentration of the series differs between compounds; nearly all actives have a fitted effect of over 15% in size)
# In short: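 Using VM7Luc4E2 cells seeded 24hr before treatment, antagonist ICI-182,780 (10.0nM final) was added, followed by compounds at 15 concentrations. Plates incubated 22hr; ONE-Glo luminescence quantified reporter activity.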
# [15] = qHTS assay to identify small molecule agonists or antagonists of the thyroid stimulating hormone receptor (TSHR) signaling pathway - wild type cell line counter screen (AID 1259384; calls by dose curve)
# In short: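 Counter screen in untransfected Hek293: compounds (15-point titration, triplicate) plus phosphodiesterase inhibitor Ro20-1724 added after 18 h plating; 30 min RT. Intracellular cAMP via competitive d2/cryptate immunoassay, 1 h incubation.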
# [16] = molecular target: Thyrotropin receptor (Homo sapiens) (UniProt P16473); test: qHTS assay to identify small molecule antagonists of the thyroid stimulating hormone receptor (TSHR) signaling pathway (AID 1259385; calls by dose curve; further: nearly all actives have a fitted effect of over 20% in size)
# In short: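 Antagonist mode: compound-treated TSHR-expressing HEK293 cells were stimulated with 1.5 ng/mL TSH (final) in presence of Ro20-1724 for 30 min at RT. HTRF cAMP detection after 1 h; each compound tested at 15 concentrations, triplicate.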
# [17] = molecular target: Estrogen receptor beta (Homo sapiens) (UniProt Q92731); test: qHTS assay to identify small molecule agonists of the estrogen receptor beta (ER-beta) signaling pathway (AID 1259377; active means well fitted activation curve with a large enough effect in the signal ratio in the repeat runs, not every such curve was filed as active; the % refers to the signal ratio)
# In short: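 Read-out: beta-lactamase FRET fluorescence. Cell line: ER-beta-UAS-bla HEK293T in 2% charcoal-stripped FBS. Exposure: 16 hr at 37C. Substrate step: 2 h at room temperature.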
# [18] = molecular target: Estrogen receptor beta (Homo sapiens) (UniProt Q92731); test: qHTS assay to identify small molecule antagonists of the estrogen receptor beta (ER-beta) signaling pathway (AID 1259378; active means well fitted inhibition curve with a large enough effect in the signal ratio in the repeat runs, not every such curve was filed as active; the % refers to the signal ratio)
# In short: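 Antagonist mode: compounds added to beta-lactamase reporter HEK293T ER-beta-UAS cells stimulated with E2 (1nM final), 16 hr at 37C. LiveBLAzer B/G FRET substrate, 2 hours room temperature, fluorescence read-out.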
# [19] = qHTS assay to identify small molecule agonists of the sonic hedgehog signaling (Shh) pathway - cell viability counter screen (AID 1259366); further: nearly all actives have a fitted effect of over 50% in size
# In short: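 Same-well cytotoxicity read. Gli1-Luc reporter 3T3 cells; compounds 24hr, 37C/5% CO2; CellTiter-Fluor fluorescence.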
# [20] = molecular target: Androgen receptor (Homo sapiens) (UniProt P10275); test: qHTS assay to identify small molecule agonists of the androgen receptor (AR) signaling pathway in the presence of an antagonist (AID 1259381; calls by dose curve; further: nearly all actives have a fitted effect of over 15% in size)
# In short: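 Using human MDA-kb2 cells with an MMTV promoter–luciferase construct (AR and GR response elements), agonist activity is scored under 3.0uM nilutamide (final) co-treatment; 16hr incubation, 37C, luminescence readout via ONE-Glo.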
# Thyrotropin receptor (Homo sapiens), sequence (P16473 whole entry, looked up): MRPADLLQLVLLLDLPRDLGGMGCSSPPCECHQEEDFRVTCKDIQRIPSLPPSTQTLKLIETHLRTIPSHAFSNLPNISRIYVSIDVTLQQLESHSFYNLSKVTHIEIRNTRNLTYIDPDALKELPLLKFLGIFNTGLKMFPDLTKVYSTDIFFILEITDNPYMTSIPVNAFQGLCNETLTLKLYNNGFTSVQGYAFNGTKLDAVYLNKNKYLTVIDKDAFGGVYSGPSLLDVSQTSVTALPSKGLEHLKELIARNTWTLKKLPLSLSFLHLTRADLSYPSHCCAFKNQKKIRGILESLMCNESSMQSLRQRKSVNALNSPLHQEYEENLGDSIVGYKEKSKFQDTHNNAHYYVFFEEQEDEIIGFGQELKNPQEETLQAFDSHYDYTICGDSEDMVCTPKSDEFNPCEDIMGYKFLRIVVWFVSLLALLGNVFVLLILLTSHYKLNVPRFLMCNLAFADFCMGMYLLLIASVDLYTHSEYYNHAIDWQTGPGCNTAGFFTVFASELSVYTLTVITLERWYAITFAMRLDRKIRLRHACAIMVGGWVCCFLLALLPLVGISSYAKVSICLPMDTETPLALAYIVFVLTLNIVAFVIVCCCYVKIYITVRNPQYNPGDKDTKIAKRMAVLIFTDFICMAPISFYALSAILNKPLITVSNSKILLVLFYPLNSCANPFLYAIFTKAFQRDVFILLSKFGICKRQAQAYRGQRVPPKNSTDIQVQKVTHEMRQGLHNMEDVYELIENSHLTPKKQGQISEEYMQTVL
# Estrogen receptor beta (Homo sapiens), sequence (Q92731 whole entry, looked up): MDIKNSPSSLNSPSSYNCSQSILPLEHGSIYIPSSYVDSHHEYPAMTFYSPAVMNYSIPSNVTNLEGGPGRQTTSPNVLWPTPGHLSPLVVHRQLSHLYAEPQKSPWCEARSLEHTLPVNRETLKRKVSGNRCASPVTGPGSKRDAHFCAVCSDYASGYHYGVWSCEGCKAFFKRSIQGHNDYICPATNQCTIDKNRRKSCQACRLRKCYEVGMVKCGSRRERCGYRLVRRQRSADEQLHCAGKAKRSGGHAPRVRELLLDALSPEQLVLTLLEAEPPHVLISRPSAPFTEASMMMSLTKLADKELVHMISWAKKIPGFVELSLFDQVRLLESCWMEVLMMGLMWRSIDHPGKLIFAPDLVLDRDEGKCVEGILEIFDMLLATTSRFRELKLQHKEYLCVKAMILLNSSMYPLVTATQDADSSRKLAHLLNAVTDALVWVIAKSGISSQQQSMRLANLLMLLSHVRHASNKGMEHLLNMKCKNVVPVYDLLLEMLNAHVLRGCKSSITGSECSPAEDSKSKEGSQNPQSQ
# Androgen receptor (Homo sapiens), sequence (P10275 whole entry, looked up): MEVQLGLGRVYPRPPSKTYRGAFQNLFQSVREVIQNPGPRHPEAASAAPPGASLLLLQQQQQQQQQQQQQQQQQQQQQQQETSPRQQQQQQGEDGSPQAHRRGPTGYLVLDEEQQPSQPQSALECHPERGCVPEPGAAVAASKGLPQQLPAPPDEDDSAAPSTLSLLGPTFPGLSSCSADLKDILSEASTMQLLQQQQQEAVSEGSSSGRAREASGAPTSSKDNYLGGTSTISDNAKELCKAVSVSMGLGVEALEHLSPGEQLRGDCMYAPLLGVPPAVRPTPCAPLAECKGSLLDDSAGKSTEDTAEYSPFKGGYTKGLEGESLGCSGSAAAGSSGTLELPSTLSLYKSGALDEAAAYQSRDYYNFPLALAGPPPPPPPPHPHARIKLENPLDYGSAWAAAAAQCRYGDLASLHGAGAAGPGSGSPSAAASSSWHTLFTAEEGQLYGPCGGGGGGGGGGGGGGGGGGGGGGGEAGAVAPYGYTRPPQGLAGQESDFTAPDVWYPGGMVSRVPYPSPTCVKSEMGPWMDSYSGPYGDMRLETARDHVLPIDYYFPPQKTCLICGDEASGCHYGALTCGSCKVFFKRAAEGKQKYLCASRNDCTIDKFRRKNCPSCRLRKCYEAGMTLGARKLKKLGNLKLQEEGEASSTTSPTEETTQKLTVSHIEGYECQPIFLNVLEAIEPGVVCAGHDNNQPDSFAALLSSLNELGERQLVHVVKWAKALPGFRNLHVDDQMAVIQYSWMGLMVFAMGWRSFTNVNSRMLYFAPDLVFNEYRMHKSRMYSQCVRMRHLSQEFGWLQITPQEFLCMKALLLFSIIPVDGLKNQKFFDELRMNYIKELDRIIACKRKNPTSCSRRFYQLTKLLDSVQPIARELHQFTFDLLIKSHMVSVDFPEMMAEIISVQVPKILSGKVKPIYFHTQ
# Estrogen receptor (Homo sapiens), sequence (P03372 whole entry, looked up): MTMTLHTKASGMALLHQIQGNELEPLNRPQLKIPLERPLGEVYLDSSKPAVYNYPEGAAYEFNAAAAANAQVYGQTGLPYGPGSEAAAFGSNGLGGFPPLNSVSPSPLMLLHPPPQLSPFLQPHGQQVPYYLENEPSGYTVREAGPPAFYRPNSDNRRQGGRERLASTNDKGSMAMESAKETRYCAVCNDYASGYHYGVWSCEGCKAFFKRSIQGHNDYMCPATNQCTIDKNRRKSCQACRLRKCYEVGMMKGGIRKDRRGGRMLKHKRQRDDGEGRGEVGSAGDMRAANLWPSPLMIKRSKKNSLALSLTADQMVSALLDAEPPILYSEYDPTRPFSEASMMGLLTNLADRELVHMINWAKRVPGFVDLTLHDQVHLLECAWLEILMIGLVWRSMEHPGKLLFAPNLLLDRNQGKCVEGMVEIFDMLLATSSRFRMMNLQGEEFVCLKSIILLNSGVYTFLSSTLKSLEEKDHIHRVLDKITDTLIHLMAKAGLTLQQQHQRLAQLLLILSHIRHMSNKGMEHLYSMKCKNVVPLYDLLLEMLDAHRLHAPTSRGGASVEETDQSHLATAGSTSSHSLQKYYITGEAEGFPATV
SMILES,Potency [1],Potency [2],Potency [3],Potency [4],outcome [5],Potency [6],outcome [7],Potency [8],outcome [9],Potency [10],Potency [11],Potency [12],Potency [13],Potency [14],outcome [15],outcome [16],outcome [17],Potency [18],Potency [19],Potency [20]
Nc1ccc(S(=O)(=O)c2ccc(N)cc2)cc1,inactive,inactive,inactive,inactive,inactive,inactive,inactive,inactive,inactive,inactive,inactive,inactive,inactive,inactive,inactive,inactive,–,–,–,–
CCCCC1C(=O)N(c2ccccc2)N(c2ccccc2)C1=O,inactive,inactive,inactive,inactive,inactive,inactive,inactive,inactive,inactive,inactive,inactive,inactive,inactive,inactive,inactive,inactive,inactive,inactive,–,–
Nc1ccc(S(=O)(=O)Nc2nccs2)cc1,inactive and 43.6 µM (active),inactive,inactive,inactive,inactive,inactive,inactive,inactive,inactive,inactive,inactive,inactive,inactive,inactive,inactive,inactive,–,–,inactive,–
COC(=O)[C@H](Cc1ccccc1)NC(=O)[C@@H](N)CC(=O)O (H-Asp-Phe-OMe),inactive,inactive,inactive,inactive,inactive,inactive,inactive,inactive,inactive,inactive,inactive,inactive,inactive,inactive,inactive,inactive,–,–,inactive,–
NS(=O)(=O)c1cc(C(=O)O)c(NCc2ccco2)cc1Cl,inactive,inactive,inactive,inactive,inactive,inactive,inactive,inactive,inactive,inactive,inactive,inactive,inactive,inactive,inactive,inactive,–,–,inactive,–
CC1(C)[C@@H]2CC[C@@]1(C)C(=O)C2,inactive,inactive,inactive,inactive,inactive,inactive,inactive,inactive,inactive,inactive,inactive,inactive,inactive,inactive,inactive,inactive,inactive,inactive,–,–
CC(=O)NS(=O)(=O)c1ccc(N)cc1,inactive,inactive,inactive,inactive,inactive,inactive,inactive,inactive,inactive,inactive,inactive,inactive,inactive,inactive,–,–,inactive,inactive,–,–
COc1c2occc2cc2ccc(=O)oc12,inactive,inactive,inactive,–,inactive,inactive,inactive,inactive,inactive,24.3 µM (active) and inactive,inactive,inactive,inactive,–,inactive,inactive,inactive,inactive,inactive,–
Cc1ccc(O)cc1,inactive,inactive,inactive,–,inactive,inactive,inactive,inactive,inactive,inactive,inactive,inactive,inactive,–,inactive,inactive,inactive,inactive,–,inactive
O=C(c1ccccc1)c1ccccc1,inactive,inactive,inactive,–,inactive,inactive,inactive,inactive,inactive,inactive,inactive,inactive,inactive,–,–,–,–,–,–,inactive
O=C1CN(/N=C/c2ccc([N+](=O)[O-])o2)C(=O)N1,inactive,–,inactive,inactive,inactive,inactive,inactive,48.4 µM (active) and 38.6 µM (active),inactive,48.4 µM (active) and 27.3 µM (active) and inactive,27.2 µM (active) and 61.1 µM (active) and 23.7 µM (active),–,inactive,inactive,inactive,inactive,inactive,–,–,–
c1ccc2[nH]ccc2c1,inactive,–,9.53 µM (active) and inactive,–,inactive,inactive,inactive,inactive,inactive,6.01 µM (active) and inactive,7.57 µM (active) and inactive,26.9 µM (active) and inactive,26.9 µM (active) and inactive,–,inactive,inactive,inactive,inactive,–,inactive
OCCc1ccccc1,inactive,inactive,inactive,–,inactive,inactive,inactive,inactive,inactive,inactive,inactive,inactive,inactive,–,inactive,inactive,–,–,–,–
Cc1ccccc1C(OCCN(C)C)c1ccccc1 (centres undefined),inactive,inactive,inactive,inactive,–,inactive,inactive,inactive,inactive,27.3 µM (active),inactive,61.1 µM (active),inactive,inactive,inactive,inactive,inactive,inactive,inactive,–
C1N2CN3CN1CN(C2)C3,inactive,inactive,inactive,–,inactive,inactive,inactive,inactive,inactive,inactive,inactive,inactive,inactive,–,inactive,inactive,inactive,inactive,inactive,inactive
O=C(c1ccccc1)C(O)c1ccccc1 (centres undefined),inactive,inactive,inactive,–,inactive,inactive,inactive,inactive,inactive,inactive,inactive,inactive,inactive,–,inactive,inactive,inactive,inactive,inactive,–
